This passage reports PBM binding z-score results from the supplement of paper PMC6555819.

This assay deals with RARb homodimer (NR concentration 270 nM). As to the kind of experiment: PBM binding z-score (relative to random genomic background probes); higher = stronger binding; sequences stand for … in GC…GCGATTGACAGCGTAGAATGAAGG
Put shortly: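 The probes on custom Agilent 4×180K protein-binding microarrays were double-stranded, with 34-nt variable regions bearing direct-repeat seeds, single-nucleotide variants, half-site ablations and random human genomic background sequences. Incubation lasted 1 h with ligand-free nuclear receptor dimers in PBS pH 7.4, 2% milk, 0.02% Triton X-100, 1 mM DTT, 0.2 mg/mL BSA and 0.4 mg/ml salmon testes DNA. Antibodies against each partner (one per run) detected bound dimers, and fluorescence scans were regression-normalized. Binding z-scores take the random background probes as reference.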
For the sequence CCGAGTAGGTTACGAGCGGGCATTCAGTGCGAAT, the PBM binding z-score was found to be 0.628.
Then CCGAGTAGGTTACGAGGGGGCATTAAGTGCGAAT, with 2.04.
As for ATATGTAGGCTAGGGTCATTCAGAAAGTAGGGAA, the figure is 2.44.
As for CTCGAAAGGTCGGTTGAGGTCAGTATACGGATAA, the figure is 4.41; as for CGAACTAGGTCACCAGGACAGTCAAGAGGTTGGA, 3.44; as for TCATATAGGTGAAAGGTGAAAGTCGGTGTGGTAA, 2.31.
ATATGTAGCTTAAGGGTCATTCAGGTTGGTTCGC returned a PBM binding z-score of 3.64.
As for GCTGCTAGGTCAGGTTGGTCAGCTAACGGGTACG, the figure is 2.53.
Then ATACGTAGGTTACATCCGGGTCATTCAGGCTATG, with 2.79.
As for CTATGTAGGTTAAGGAGGTCATTCAGTTTGAAAG, the figure is 3.79; as for CTATGAAGGTTAAGGGGGTCATTCAGTTTGAAAG, 4.39.
On to CGAACTAGGTCACCCGGACAGTGAAGAGGTTGGA, for which the PBM binding z-score is 3.23.
Sequence TAGCCTAGGTCATAGGCCAGTATACCACGCGAAC showed a PBM binding z-score of 2.58.
Take TCGAGTAGGTTACGGGGGCGTTCAGGGATGAAGA: the PBM binding z-score is 1.66.
In the case of CGAACTAGGTCAAATGACAGTGAAAGGCGACGTA, the PBM binding z-score is 2.7.
As for ATATGGAGGTTAAGGGTCATTCAGGTTGGTTCGC, the figure is 4.46.
In turn, CCTACTGGGCCAAGCTCATTGATCAGTCAAAGCA yielded a PBM binding z-score of -0.235.
Then AGTCAAAGTTCATCAAGGTAACGTAAGATATGCT, with 3.86; and ACAGACAGGTGAGTGAAGGTCACTCAGCTGGACG, with 3.64; and TCGAGTAGGTTACGGGGGCCTTCAGGGATGAAGA, with 1.03.
As for CAAACTAGGTCACCGGAAAGTCAAAGTCCGCATG, the figure is 3.86; as for CGAACTAGGTCAACAGGACAGTGAAGAGGTTGGA, 3.39; as for CGAACTAGATCACCAGGACAGTGAAGAGGTTGGA, 0.0313.
As for CCGAGTAGGTTACGAGGGGACATTCAGTGCGAAT, the figure is 1.22; as for CTGAGTAGGTTACGAGGGGGCATTCAGTGCGAAT, 2.18; as for ATATGTAGGTTAGGGTGATTCAGAAAGTAGGGAA, 1.48.
Sequence CCTAGTGGGCCAAAGGTCATTGATTCCAATGCTC yielded a PBM binding z-score of 4.6.
CTATGTAGGTTAAGGGGGTCATCCAGTTTGAAAG came in with a PBM binding z-score of 4.02.
As for CTCCAAAGGTCGGTTGAGGTGAGTATACGGATAA, the figure is 2.61; as for TCGAGTAGGTTACGGGGGCATTCATGGATGAAGA, 2.23.
As for CACACTAGGTCAAAGGTCAAAGTCGAGCCAACCA, the figure is 5.42.
Then CCGAGTAGGTTACGAGGGGGCATTCTGTGCGAAT, with 2.05; and CCTAGTGGGTCAGGAGGTCACACACCGGATATGA, with 4.61.
CCTAGCAGGCCACGGTCACTCAAGCATTTCGCTT: the PBM binding z-score is 1.74.
Then ATCTCTAGGTCAAAGTTCAGTGAATCCCGAGGAT, with 4.18; and ACTCGGAGGACAAAGGTGAGAGCTACGCCAGTGA, with 1.79.
As for ATATGAAGGTTATCGGGTCATTCAGTTTGCGCAT, the figure is 3.17; as for GGAACGGGGGCATTCGAGTTGATAGCATGGCGAT, 1.62.
As for CCTAGTTGGTCAGGAGGTCACATACCGGATATGA, the PBM binding z-score was found to be 4.17.
